# Measurements as given in PubChem BioAssay AID686978 (National Center for Advancing Translational Sciences (NCATS), 2013).
# About 64,000 (15%) of roughly 420,000 compounds were called active. Another 27% or so got no clear call; they are omitted. Calls come from the whole dose curve; as a rule, active = well fitted inhibition curve with a large enough effect; inconclusive = small, poorly fitted or top-dose-only effect; inactive = flat fitted curve, though single readings scatter. Only a sample is shown.
# Assay: qHTS for Inhibitors of human tyrosyl-DNA phosphodiesterase 1 (TDP1): qHTS in cells in absence of CPT; note: nearly all actives have a fitted effect of over 55% in size
# Conditions: DT40 Tdp1-/- hTDP1 cells, no CPT, ATP luminescence, 48 h; activity change, negative = growth inhibition: at 46.2 µM (top of the series)
# How it was run: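 Camptothecin absent (DMSO only). Human TDP1-complemented DT40 knockout cells, 400 cells/well, 37 °C for minimum 48 hr; ATP measured via CellTiter-Glo, 30 min dark incubation, luminescence.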
# % is set by controls: 0 for no effect and ±100 for the full control effect; potency is the fitted concentration of half-maximal effect.
SMILES,"activity change, negative = growth inhibition",Potency
COc1cccc(-c2cc3nc(NCc4ccccc4OC)n(C)c(=O)c3s2)c1,,20.6 µM (active)
Cc1ccc2nc(COc3ccccc3NC(=O)Nc3ccc(F)c(Cl)c3)cc(=O)n2c1,,14.6 µM (active)
Cc1cccc(-n2cnc(C(=O)Nc3cccnc3)c2)n1,-21.8% (inactive),
c1ccc2c(c1)nnn2-c1ccncc1,,5.17 µM (active)
O=C(c1csnn1)N1CCC2(CCN(Cc3nccs3)CC2)CC1,-9.33% (inactive),
Cc1ccc(Sc2cc(C(=O)c3ccccc3C(=O)O)ccc2[N+](=O)[O-])cc1,23.2% (inactive),
COc1cc(C(=O)Nc2ccc(-n3c(C)nc4ccccc4c3=O)cc2)cc(OC)c1OC,,18.4 µM (active)
O=S(=O)(c1cc(Cl)ccc1Cl)N1CCN(Cc2ccco2)CC1,-8.69% (inactive),
COc1ccccc1C(=O)Nn1cnnc1,3.96% (inactive),
Nc1nc(SCc2ccccc2Cl)n[nH]1,-17.1% (inactive),
CC(C)Oc1ccc(CCC(=O)NNC(=S)NCc2ccccc2)cc1,16.7% (inactive),
CCOc1ccc(S(=O)(=O)n2ccnc2)c2ccccc12,0.648% (inactive),
CC1CCCN(C(=O)CN2C(=O)c3ccccc3S2(=O)=O)C1 (configuration not stated),-10.2% (inactive),
CCCCNC(=O)OC1CC2CC1[C@H]1CCCCN1C2=O (some centres not stated),-20.1% (inactive),
CC(CN1CCCCC1)c1ccccc1 (configuration not stated),-5.65% (inactive),
CN1C(=O)CN2CCc3ccccc3C2c2cc(Cl)ccc21 (configuration not stated),0.961% (inactive),

SMILES,"activity change, negative = growth inhibition",Potency
COC(=O)Cc1ccc(OCC(=O)Nc2ccc(OC(F)(F)F)cc2)cc1,0.899% (inactive),
C=CCNc1nc(N)c([N+](=O)[O-])c(NC2CCCCC2)n1,-13% (inactive),
CCc1cc2c(NC3CCCC3)ncnc2s1,,4.61 µM (active)
O=C(NCc1ccco1)C1CCCN(S(=O)(=O)c2cnc[nH]2)C1 (configuration not stated),10.5% (inactive),
CCOCCN(C=O)c1cccc(OC)c1,-14.8% (inactive),
COCCCN(C(=S)Nc1c(C)cc(C)cc1C)C(C)c1ccncc1 (configuration not stated),-2.19% (inactive),
SCc1nc2ccc(Cl)cc2[nH]1,,3.98 µM (active)
O=C(CCc1ccc(S(=O)(=O)N2CCOCC2)cc1)OCC(=O)c1ccc(Br)cc1,1.67% (inactive),
Brc1cccc[n+]1Cc1cccc(C[n+]2ccccc2Br)c1,,20 µM (active)
CCOc1ccc(S(=O)(=O)NCc2ccc3c(c2)OCO3)cc1C,11.8% (inactive),
Cc1ccccc1Nc1nc(N)nc(CSc2nnc3ccccn23)n1,2.48% (inactive),
CN(C(=O)C1CCOC1)c1nnc(-c2cccnc2)s1 (configuration not stated),-7.53% (inactive),
COc1cc(Cl)cc(C2NC(=O)NC(C)=C2C(=O)NCc2ccccc2)c1O (configuration not stated),-1.85% (inactive),
Cn1c(N)c(C(=O)COC(=O)c2ccc3ccccc3c2)c(=O)n(C)c1=O,,inactive
CCOC(=O)c1cccc(NC(=O)CCn2nnc3ccccc32)c1,-14.5% (inactive),
CCC1=NN2C(=N)/C(=C/c3cc(C)n(-c4ccccc4)c3C)C(=O)N=C2S1,9.47% (inactive),
